From PMC6919601, “Identification of Plasmodium dipeptidyl aminopeptidase allosteric inhibitors by high throughput screening” (PLoS ONE, 2019) come the findings set out here.

Among all 110,000 compounds or so, about 230 (0.21%) showed an effect of 50% or more. This excerpt belongs to a sample that is enriched for strong results.
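Further: 30 min substrate incubation versus DMSO and 10 µM JCP410 controls.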

DPAP1, sequence (Q8IIJ9 whole entry, looked up): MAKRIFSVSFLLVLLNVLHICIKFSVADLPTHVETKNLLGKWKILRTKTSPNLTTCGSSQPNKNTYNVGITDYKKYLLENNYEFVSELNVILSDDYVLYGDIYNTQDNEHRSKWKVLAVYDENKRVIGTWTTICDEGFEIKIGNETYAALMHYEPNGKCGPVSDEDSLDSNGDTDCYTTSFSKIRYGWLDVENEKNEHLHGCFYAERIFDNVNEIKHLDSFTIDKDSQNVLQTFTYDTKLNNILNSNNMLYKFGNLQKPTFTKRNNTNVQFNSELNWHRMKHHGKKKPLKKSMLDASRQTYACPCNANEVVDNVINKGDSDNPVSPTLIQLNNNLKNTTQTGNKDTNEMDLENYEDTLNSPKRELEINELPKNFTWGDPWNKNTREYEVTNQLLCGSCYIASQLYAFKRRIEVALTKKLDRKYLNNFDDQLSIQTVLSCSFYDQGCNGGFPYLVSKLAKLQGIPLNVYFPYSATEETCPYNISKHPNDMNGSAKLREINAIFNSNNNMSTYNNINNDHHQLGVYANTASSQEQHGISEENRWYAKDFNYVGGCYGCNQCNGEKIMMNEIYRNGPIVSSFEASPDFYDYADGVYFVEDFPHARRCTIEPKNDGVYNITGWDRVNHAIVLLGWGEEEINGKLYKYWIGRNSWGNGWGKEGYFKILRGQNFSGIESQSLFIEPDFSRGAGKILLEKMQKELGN

The test addresses DPAP1 (Plasmodium falciparum, UniProt Q8IIJ9). Description: primary screen, percent inhibition; read by cleavage of a fluorogenic dipeptide substrate; higher = more effect of the substance. The arrangement: species or system P. falciparum D10 trophozoite lysates; single well.
For the compound `N#Cc1c(C(F)(F)F)cc(-c2cccs2)nc1S`, the “% Inhibition @ 10 uM” value is recorded as 88.5%. Next, `O=C(O)CCC(=O)Nc1ccc(S(=O)(=O)NC2CCCCC2)cc1`: 1.49%; `CN(C)c1ccc(-c2c(C#N)c(S)nc3c2C(=O)CC(C)(C)C3)cc1`: -2.81%; `CCOC(=O)C1=C(O)/C(=C\c2cc(C)n(-c3ccccc3C(F)(F)F)c2C)N=C1C`: 52.7%. With `COc1ccc2nc3sc(C(=O)N4CCC5(CC4)OCCO5)cc3cc2c1`, the “% Inhibition @ 10 uM” value is -4.16%. Next, `CS(=O)(=O)N(CC(=O)Nc1ccccc1)c1cccc(F)c1`: -10.1%. Next, `CCc1ccc(CNC(=O)C(CC)n2nc(C)c3sc4ccccc4c3c2=O)cc1` (stereo not drawn): 90.8%; `CNC(=S)N(CCc1c(C)[nH]c2ccc(Cl)cc12)Cc1ccccn1`: -4.14%. For `O=[N+]([O-])c1ccc(CSc2ccc(Cl)cc2)cc1` the value was 2.22%; for `COc1ccccc1CNC(=O)c1cccc(Br)c1`, -4.15%; for `Cc1ccc(C)c(-n2c(CNC(=O)c3cccc(F)c3)nnc2SCC(=O)Nc2nccs2)c1`, 73.7%. In the case of `CCOc1cc(/C=C2/NC(=O)N(CC(=O)Nc3cccc(C)c3)C2=O)cc(Cl)c1O`, the “% Inhibition @ 10 uM” value stood at 2.44%. Next, `CC1(C)CC2=NC3=C(C(=O)CC(C)(C)C3)C(c3cc(Cl)c(O)c(Cl)c3)C2=C(O)C1` (stereo not drawn): 13.2%. For `CCOC(=O)c1c(C)nc(S)c(C#N)c1-c1ccccc1` the value was 57.1%; for `CCn1c(C)cc(/C=C2\NC(=O)N(CC(=O)Nc3ccc(F)cc3)C2=O)c1C`, 0.528%. `Fc1ccc2[nH]c3nc(S)nnc3c2c1`: the “% Inhibition @ 10 uM” value is recorded as 56%. For `O=C(Nc1ccc2c3c1C1C=CCC1CN3CC1CC=CC21)c1ccccc1` (stereo not drawn) the value was 2.4%; for `CCC(C(=O)Nc1nc2nc(C)cc(O)n2n1)c1ccccc1` (stereo not drawn), 0.401%; for `CCOC(=O)c1sc(C)c2c(O)nc(-c3ccccc3)nc12`, -1.47%. For `CCS(=O)CCSc1nc(-c2cccs2)cc(-c2ccccc2)c1C#N` (stereo not drawn), the “% Inhibition @ 10 uM” value came to 7.76%. For `Cc1cc(C)c2c(=O)n(CC(=O)NCc3ccccc3Cl)sc2n1` the value was 83.7%; for `Cn1c(SCC(=O)NCCc2ccccc2)nc2c1c(=O)n(Cc1ccccc1Cl)c(=O)n2C`, 3.81%. Consider `CC(=O)c1sc2nc(-c3cccs3)cc(-c3cccs3)c2c1N`, for which the “% Inhibition @ 10 uM” value is listed as 7.74%. For `CCOC(=O)c1c(C)nc(C)c(C(=O)OCC)c1-c1ccc(OC)cc1` the value was -1.96%; for `CCCNc1nc(-c2ccc(C)cc2)cs1`, 3.33%.

For the compound `CC(=O)Nc1ccc(Oc2cccc(Oc3ccc(NC(C)=O)cc3)c2)cc1`, the “% Inhibition @ 10 uM” value was -6.02%. For `OC1CCCN(Cc2ccc(OC(F)(F)F)cc2)C1` (stereo not drawn) the value was 1.62%; for `CCCCN(CC)C(=O)c1noc2c1COc1ccccc1-2`, -1.72%.

Take `c1ccc(CSc2nccn2Cc2ccccc2)cc1`: the “% Inhibition @ 10 uM” value turned out to be -1.97%. On to `CCOC(=O)C1=C(O)/C(=C\c2cc(C)n(-c3ccccc3C(=O)OC)c2C)N=C1C`, for which the “% Inhibition @ 10 uM” value came out at 3.47%. For `COc1ccc(Br)cc1C1CC(=O)N2CN(C3CCCCC3)CSC2=C1C#N` (stereo not drawn) the value was 60.2%; for `COc1cc(C2CC(=O)N3CN(C4CCCCC4)CSC3=C2C#N)ccc1O` (stereo not drawn), -1.28%; for `Cc1cccc(NC(=O)COc2ccc(C)cc2C)c1`, -2.32%.

With `CCOc1ccc(C2C(C#N)=C(N)SC(N)=C2C#N)cc1OC`, the “% Inhibition @ 10 uM” value came to 57.7%. For the compound `Cc1cccc(CN2CCCC(O)C2)c1` (stereo not drawn), the “% Inhibition @ 10 uM” value is reported as -0.828%. Next, `CCc1nccn1C(=O)c1cnn2c(C(F)F)cc(-c3ccccc3)nc12`: 75.7%; `COc1cccc(/C=C2/SC(=O)N(CC(=O)Nc3ccc(C)cc3)C2=O)c1O`: 30.1%. For `C1=C(c2ccc3c(c2)c2c4n3CCN(Cc3ccccc3)C4CCC2)C2CCN1CC2` (stereo not drawn) the value was 70.5%; for `COc1cc(NS(=O)(=O)c2ccc(N3C(=O)c4ccccc4C3=O)cc2)nc(OC)n1`, -1.96%. For `CC1(C)CC(=O)C2=C(C1)N(c1nc[nH]n1)C(N)=C(C#N)C2c1cccc(Cl)c1` (stereo not drawn) the value was 5.48%; for `Cc1cc(C)c2c(n1)sc1c(=O)oc(C)nc12`, -0.13%; for `O=C(NCC1CCCO1)C1CCCN(S(=O)(=O)N2CCC3(CC2)OCCO3)C1` (stereo not drawn), -1.67%.

In the case of `CCOc1cccc(-n2cc(-c3ccccc3)nc2S)c1`, the “% Inhibition @ 10 uM” value amounted to 42.6%. For `CCc1c(C#N)c(SC)nc(C)c1C(=O)Nc1ccccc1` the value was 1.43%; for `CCC(C)N(CCNC(=O)c1c2c(nc3ccccc13)C(=O)N(C1CCCCC1)C2)Cc1ccco1` (stereo not drawn), 2.48%; for `Cc1nnc(SCc2ccc(F)cc2)nc1O`, 3.62%. Next, `CCOc1ccc(C2CC(=O)N3CN(Cc4cccnc4)CSC3=C2C#N)cc1` (stereo not drawn): 56%.

`CCSc1cc(C)nc2ncnn12`: the “% Inhibition @ 10 uM” value came to 7.56%. `Cc1ccc(-c2cc(NC(=O)COc3ccc(C(C)C)cc3)on2)cc1`: the “% Inhibition @ 10 uM” value is given as -1.47%. For `N#CC1=C(N)SC(N)=C(C#N)C1c1cccc(Cl)c1` the value was 19.5%. For `CCCCOC1CS(=O)(=O)CC1OCCCC` (stereo not drawn) the value was -5.28%; for `CC(=O)c1c(C)nc(S)c(C#N)c1-c1ccccc1`, 39.2%.

For the compound `CCOC(=O)c1c(C)nc(C)c(C(=O)OCC)c1-c1ccccc1`, the “% Inhibition @ 10 uM” value was 1.57%. For `N#CC1=C(S)NC(=O)C(C#N)C12CCCCC2` (stereo not drawn) the value was 57.8%.
